Reference: PubChem BioAssay (Tox21)
Results filed as inconclusive are left out. Active and inactive are the calls of the source. The call rests on the fitted dose curve. Bridge positions count the residues as written; N and C are the ends. Square brackets hold non-standard residues; d marks the D form. Peptide text beside a SMILES is read from it. hArg = N=C(N)NCCCC[C@H](N)C(=O)O; Mpa = O=C(O)CCS

Assay: Nuclear factor erythroid 2-related factor 2/antioxidant responsive element (Nrf2/ARE) small molecule agonists: luciferase reporter gene qHTS assay in human keratinocytes (AID 1919969); further: nearly all actives have a fitted effect of over 35% in size
Conditions: KeratinoSens HaCaT ARE-luciferase, luminescence, 24 h; series mostly up to 92.4 µM; activity, positive = activation: at the top concentration
Excerpt: National Center for Advancing Translational Sciences [NCATS]
Division of Preclinical Innovation [DPI]
U.S. Environmental Protection Agency [EPA]
National Institutes of Environmental Health Sciences [NIEHS]
National Toxicology Program [NTP]
U.S. Food and Drug Administration [FDA]
Oxidative stress has been implicated in the pathogenesis of a variety of diseases ranging from cancer to neurodegeneration. The antioxidant response element (ARE) signaling pathway plays an important role in the amelioration of oxidative stress. The KeratinoSens (Givaudan, Switzerland) is an in vitro test method which quantifies luciferase induction as a measure of activation of Keap1-Nrf2-antioxidationt/electrophile response element (ARE) dependant pathway in HaCaT human keratinocytes stably transfected with a selectable plasmid. The KeratinoSens assay is a cell-based assay with a reporter cell line to detect potential skin sensitizers by their ability to induce the Nrf2/ARE-response. The activation of the report gene under culture conditions can be detected by ONE-Glo Luciferase Assay System (Promega, Madison, WI). This cell line has been used to screen the Tox21 10K compound library to identify agonists that induce oxidative stress. The cytotoxicity of the Tox21 compound library against the KS-ARE cell line was tested in parallel by measuring the cell viability using CellTiter- Fluor assay system (Promega, Madison, WI) in the same wells.
HaCaT derived cell line KeratinoSens were dispensed at 1,500 cells/5uL/well in 1536-well white wall/solid bottom plates using a Multidrop Combi (ThermoFisher Scientific, Waltham, MA) dispenser. After the assay plates were incubated at 37 C/5% CO2 for 5 h, 23 nL of compounds dissolved in DMSO, positive controls or DMSO only was transferred to the assay plate by a pintool workstation (Kalypsys, San Diego, CA). The plates were incubated at 37 C/5% CO2 for 23 h, followed by addition of 1uL/well of CellTiter-Fluor reagent into the assay plates using a Flying Reagent Dispenser (Aurora Discovery, San Diego, CA) for cell viability readout that measures cytotoxicity. After 1 h incubation at 37 C/5% CO2 the fluorescence intensity was measured using a ViewLux (PerkinElmer, Shelton, CT) plate reader. Then 4uL/well of One-Glo were added using a Flying Reagent Dispenser. After the plates were incubated at room temperature for 30 min, the luminescence intensity in the assay plates was measured using ViewLux plate reader.
On the % scale 0 is the no-effect control and ±100 the full control effect; potency means the concentration at half of the fitted maximal effect.

| Compound | activity, positive = activation | Potency |
| --- | --- | --- |
| O=CN(CCO)CCO | -3.88% (inactive) |  |
| COc1ccc(Cc2cnc(N)nc2N)cc1OC | -4.09% [at 42.5 µM] (inactive) |  |
| COC(=O)C1=C(C)NC(C)=C(C(=O)OCCc2ccc(N3CCN(C(c4ccccc4)c4ccccc4)CC3)cc2)C1c1cccc([N+](=O)[O-])c1 (stereo not given) | -3.22% [at 42.5 µM] (inactive) |  |
| O=C(/C=C/c1ccc([N+](=O)[O-])cc1)c1ccccc1 |  | 54.6 µM (active) |
| CCO[Si](CCC1CCC2OC2C1)(OCC)OCC (stereo not given) | -7.95% (inactive) |  |
| CNC(C)=O | -5.56% (inactive) |  |
| COc1ccc(-c2cc(=S)ss2)cc1 |  | 33.5 µM (active) |
| c1ccc(-c2nc[nH]c2-c2ccccc2)cc1 | 1.11% [at 42.5 µM] (inactive) |  |
| CCSCC |  | 72.5 µM (active) |
| CCc1cccc2c(CCO)c[nH]c12 | 6.97% [at 42.5 µM] (inactive) |  |
| CC1CC(=O)NN=C1c1ccc(NCC(C)(C)NCC(O)COc2cc(Cl)ccc2C#N)cc1 (stereo not given) | -1.56% [at 42.5 µM] (inactive) |  |
| CC1=C(Br)C(=O)C(Br)=C/C1=C(/c1ccccc1S(=O)(=O)O)c1cc(Br)c(O)c(Br)c1C | -30% [at 42.5 µM] (inactive) |  |
| CC(=O)C(=O)CC(C)C | -0.624% (inactive) |  |
| CCCCCCCCCCCCCC(=O)OC | -1.3% (inactive) |  |
| N#CCCNCCC#N | -7.55% (inactive) |  |
| CN(C)CC[C@@H](c1ccc(Br)cc1)c1ccccn1 | -6.95% [at 42.5 µM] (inactive) |  |
| Oc1cc2ccccc2c2ccccc12 | -43% (inactive) |  |
| COC(=O)CCSCCC(=O)OC | 0.1% (inactive) |  |
| CN(C)c1ccc(N=NS(=O)(=O)O)cc1 |  | 25.6 µM (active) |
| COC(=O)c1nc(Cl)c(Cl)nc1N |  | 5.96 µM (active) |

| Compound | activity, positive = activation | Potency |
| --- | --- | --- |
| CCCCN(CCCC)CC(O)c1cc(Cl)cc2c1-c1ccc(Cl)cc1/C2=C/c1ccc(Cl)cc1 (stereo not given) | -34.3% [at 42.5 µM] (inactive) |  |
| O=C(c1ccccc1)c1ccc(O)cc1 | 2.06% (inactive) |  |
| BrCc1cccc(Oc2ccccc2)c1 | 22.2% (inactive) |  |
| CC(=O)OCC(=O)[C@@]1(O)CC[C@H]2[C@@H]3CCC4=CC(=O)CC[C@]4(C)[C@H]3C(=O)C[C@@]21C | 24.5% [at 42.5 µM] (inactive) |  |
| Cc1nc2c([nH]1)c(=O)n(C)c(=O)n2Cc1ccco1 | -1.59% [at 42.5 µM] (inactive) |  |
| COc1cc(C(C)=O)ccc1OCCCN1CCC(c2noc3cc(F)ccc23)CC1 | 7.17% [at 42.5 µM] (inactive) |  |
| O=C(O)c1ccccc1-c1ccc(C(F)(F)F)cc1 | -3.64% [at 42.5 µM] (inactive) |  |
| CCCCCCCCCCCCOC(C)=O | -2.75% (inactive) |  |
| C=CC(=O)NC(C)(C)C | -0.474% (inactive) |  |
| O=C1OC2(c3ccc(O)cc3Oc3cc(O)ccc32)c2ccc(N=C=S)cc21 | -1.21% (inactive) |  |
| CCC1(c2cnc[nH]2)Cc2ccccc2C1 | -8.23% [at 42.5 µM] (inactive) |  |
| C=CC(=O)OCC(C)OCC(C)OCC(C)OC(=O)C=C (stereo not given) |  | 24.3 µM (active) |
| CN[C@@H]1[C@@H](O)[C@@H](O[C@@H]2[C@H](O)[C@H](O[C@H]3OC(CN)=CC[C@H]3N)[C@@H](N)C[C@H]2N)OCC1(C)O (stereo not given in full) | -4.14% [at 42.5 µM] (inactive) |  |
| C=C(C)C1CCC(C)(O)CC1 (stereo not given) | 4.04% (inactive) |  |
| Nc1nc(-c2ccccc2)cs1 | 15.8% (inactive) |  |
| NC(=O)[C@@H]1CSSCCC(=O)N[C@@H](CCCCN=C(N)N)C(=O)NCC(=O)N[C@@H](CC(=O)O)C(=O)N[C@@H](Cc2c[nH]c3ccccc23)C(=O)N2CCC[C@H]2C(=O)N1 ([Mpa][hArg]GDWPC-NH2; disulfide 1-7) | -2.98% [at 42.5 µM] (inactive) |  |
| CC1CCC(=O)C1=O (stereo not given) | -0.21% (inactive) |  |
| COc1ccc2cc(S(=O)(=O)N[C@H](CC(=O)N[C@H](Cc3ccc(CN4[C@H](C)CCC[C@@H]4C)cc3)C(=O)N(C)C(C)C)c3ccc4c(c3)OCO4)ccc2c1 | -46.7% (inactive) |  |
| CC(N=C(NC#N)Nc1ccncc1)C(C)(C)C (stereo not given) | -7.88% [at 42.5 µM] (inactive) |  |
| CCCC(=O)O[C@]1(C(=O)COC(=O)CC)CC[C@H]2[C@@H]3CCC4=CC(=O)CC[C@]4(C)[C@H]3[C@@H](O)C[C@@]21C | -4.28% [at 19 µM] (inactive) |  |
